# HT1080 IDH1KD tx – kills HT-1080 cells with IDH1 knockdown | HT-1080 IDH1 knockdown viability, ATP luminescence, 48 h | Potency, µM (titrated, usually from 46.1 µM), usual class: cytotoxic | hit rate 2% among 360,000 | AID 686971
#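 % activity derives from luminescence (CellTiter-Glo), normalised to DMSO and no-cell wells. HT-1080-IDH1KD cells, 750/well, had 48 h compound exposure at 37 °C.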
# IL1B secr inh – blocks inflammasome-driven IL-1 beta release; activity change, % at 57.5 µM; AID 743279; hit rate 4.7% among 360,000; THP-1 LPS/ATP IL-1B secretion, AlphaLISA, 16 h; stronger effect = lower value; in the data active = activity change below about -50%; inconclusive = mostly about -30% to -49%
#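 Secreted IL-1B measured by AlphaLISA bead assay after 16 h compound exposure of THP-1 cells; compounds (final up to 57.5 uM) added 1 h before LPS (250 ng/mL) and ATP (1.25 mM) stimulation; lower signal means less secretion.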
# TDP1 cell noCPT – qHTS for Inhibitors of human tyrosyl-DNA phosphodiesterase 1 (TDP1): qHTS in cells in absence of CPT. DT40 Tdp1-/- hTDP1 cells, no CPT, ATP luminescence, 48 h. Potency, µM (doses to about 46.2 µM), actives largely listed as inhibitors. hit rate 15% among 420,000; note: nearly all actives have a fitted effect of over 55% in size
#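 Luminescent ATP content (CellTiter-Glo) served as the growth readout. Knockout chicken DT40 cells expressing human TDP1 were exposed to compounds without camptothecin for a minimum 48 hr at 37 °C.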
# DT40 TDP1 CPT – DT40-hTDP1 cell growth loss with CPT; Potency, µM (top dose mostly 46.2 µM), hits mostly inhibitors; hit rate 12% among 420,000; chicken DT40 Tdp1-/-;hTDP1 cells + 20 nM CPT, ATP luminescence, 48 h; note: nearly all actives have a fitted effect of over 55% in size
#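 Chicken DT40 Tdp1-/- cells stably complemented with human TDP1 were seeded at 400 cells/well in medium containing 20 nM camptothecin, exposed to pin-transferred compounds, and grown at 37 °C for at least 48 hr. Viability was read as ATP luminescence.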
# HT1080-NT tox – kills 2HG-producing HT-1080-NT fibrosarcoma cells. AID 686970. hit rate 1.6% among 360,000. Potency, µM (titrated, usually from 46.1 µM), usual class: cytotoxic. HT-1080-NT fibrosarcoma viability, CellTiter-Glo ATP luminescence, 48 h;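 note: NT is the 2HG producing partner of a matched IDH1 knockdown line; nearly all actives have a fitted effect of over 55% in size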
#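 Fibrosarcoma NT cells, 750 per well in 5% FBS RPMI, were exposed to compound for 48 hours. Viability: CellTiter-Glo luminescence.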
# Numbers stand for hits; i = inactive; ? = inconclusive; nt = no result given; [ ] = remark or other dose. In the library only some 19% were active in any assay of this set; here they are far more common. Unless noted, calls come from the whole dose curve; as a rule, active = well fitted curve in the direction sought with a large enough effect; inconclusive = small, poorly fitted or top-dose-only effect, or another doubt; inactive = no such curve, though single readings can be large; an effect the other way counts as inactive or inconclusive.
SMILES,HT1080 IDH1KD tx,IL1B secr inh,TDP1 cell noCPT,DT40 TDP1 CPT,HT1080-NT tox
O=C(O)c1ccc(N2C(=O)c3ccccc3C2=O)cc1[N+](=O)[O-],i,i,i,i,i
Cc1c(C(=O)Nc2cc(F)cc(F)c2)cnn1-c1ccccc1,i,i,12µM,13µM,i
O=C1C=CC(=NN=C(c2ccccc2)c2ccccc2)C=C1,?,i,i,?,?
CCCCc1nnc(NC(=O)C2CC(=O)N(c3ccc4c(c3)OCCO4)C2)s1 (stereo not drawn),i,i,i,i,i
CCO/C=C/C(O)(CNC(=O)c1ccc(C(C)(C)C)cc1)C(F)(F)F (stereo not drawn),i,i,16.4µM,?,i
Cc1sc2nc(CSCC(=O)N(C)c3ccccc3)[nH]c(=O)c2c1C,i,i,16.4µM,23.1µM,i
O=C(Nc1ccccc1)Nc1nc(-c2ccc(F)c(F)c2)cs1,i,i,2.9µM,5.8µM,i
O=C1C2C3C=CC(C3)C2C(=O)N1c1ccc(Cc2ccncc2)cc1 (stereo not drawn),?,i,13µM,?,i
CN1C(=O)c2ccccc2Sc2ccc(NC(=O)NCc3cccc(Cl)c3)cc21,nt,nt,23µM,23µM,nt
COc1cccc(NC(=O)c2oc3ccccc3c2NC(=O)c2ccccc2C)c1,nt,nt,?,10µM,nt
CCC(c1nnnn1-c1ccc2c(c1)OCCO2)N1CCN(c2cc(C)ccc2C)CC1 (stereo not drawn),?,i,?,?,?
COc1ccc(OC)c(-c2cc(C(=O)O)c3cc4ccccc4cc3n2)c1,i,i,i,i,i
N#C/C(=C\c1cccc(O)c1)C(=O)N1CCCCC1,i,-73,?,i,i
CC(C)Sc1ncc(Cl)c(C(=O)Nc2ccc(S(=O)(=O)N3CCCCC3C)cc2)n1 (stereo not drawn),nt,nt,18.4µM,?,nt
CCN1CCN(Cc2ccc(NC(=O)c3ccc(C)c(NC(=O)c4nccnc4N)c3)cc2C(F)(F)F)CC1,?,-93,21µM,?,?
Cc1ccc(S(=O)(=O)N2CCN(S(=O)(=O)c3ccccc3)C2c2ccc(N(C)C)cc2)cc1 (stereo not drawn),i,i,?,16µM,i
O=C(CN(Cc1cccs1)C(=O)CNS(=O)(=O)c1ccc(Cl)cc1)NCC1CCCO1 (stereo not drawn),i,i,i,i,i
O=C(/C=C/c1ccc2c(c1)OCO2)c1cccnc1,i,?,?,?,i
COc1cccc(C2=NOC(C(=O)NCc3ccc(F)cc3)C2)c1 (stereo not drawn),?,i,18µM,12µM,i
COc1ccc(CNC(=O)C2CCCN(c3nnc(C)c4c(C)n(-c5ccc(C)cc5)nc34)C2)cc1 (stereo not drawn),nt,nt,20.6µM,13µM,nt
Cc1cc(N2CCN(C)CC2)nc2ccc(NC(=O)CCC(=O)NCCC(C)C)cc12,i,i,i,i,i
COc1ccc(-c2c(C#Cc3ccc(N(C)C)cc3)c3ccccc3n2C)cc1,i,i,?,23µM,i
Cc1ccccc1N=C1C(=O)Nc2ccccc21,i,i,i,i,i
CC(C)(C)c1ccc(C(=O)CCCSC2=C(C#N)C(c3ccco3)C3=C(CCCC3=O)N2)cc1 (stereo not drawn),i,i,9.2µM,16.4µM,?
Cc1cc(C)n(Cc2ccc(F)cc2)c(=O)c1C#N,i,i,i,i,i
SMILES,HT1080 IDH1KD tx,IL1B secr inh,TDP1 cell noCPT,DT40 TDP1 CPT,HT1080-NT tox
O=C1c2ccccc2C(Nc2cccnc2)N1Cc1ccccc1 (stereo not drawn),i,i,i,i,i
CCc1ncn(CCc2ccccc2OC)c1C(C)C,?,i,4.6µM,3.7µM,?
CCOC(=O)C(C)n1cnc2c(nnn2Cc2ccc(C)cc2)c1=O (stereo not drawn),i,i,i,?,i
Brc1cccc(OCCCN2CCCCCC2)c1,i,i,?,i,i
Cc1nc2c(-c3ccc(F)cc3)cnn2c(N)c1-c1ccc(F)cc1,i,-67,4.6µM,21µM,i
O=C1C=C(Nc2ccc(O)cc2)C(=O)c2ccccc21,21µM,i,13µM,15µM,26µM
Cc1cc(NC(=O)c2cc(-c3ccc(Cl)c(Cl)c3)on2)n(-c2ccccc2)n1,nt,nt,i,i,nt
COc1ccc(-n2cc(-c3ccccc3)c3c(SC(C)C(C)=O)ncnc32)cc1 (stereo not drawn),nt,nt,i,i,nt
NC1=NC[C@H](CC2CCCCC2)N1CCc1cc(C(F)(F)F)cc(C(F)(F)F)c1,?,i,7.3µM,5.8µM,?
COc1ccc(C2C(Oc3ccccc3)C(=O)N2c2ccc(C)c(C)c2)cc1OC (stereo not drawn),i,i,?,?,i
Cc1cccc(NC(=O)c2cc3c(=O)n4ccccc4nc3n(CC(C)C)c2=N)c1,i,i,i,i,i
CCc1ccc(C2C3=C(CC(C)(C)CC3=O)OC3=C2C(=O)CC(C)(C)C3)cc1,i,i,23µM,?,i
COc1ccc(-n2nccc2-c2nn(-c3cccc(OC)c3)c(=O)n(C)c2=O)cc1,i,nt,?,?,i
CN(C)c1ccc(-c2nc3ccc(Cl)cn3c2Nc2ccc3c(c2)OCCO3)cc1,nt,nt,15µM,?,nt
Cc1nc2ccccn2c1-c1ccnn1S(=O)(=O)c1ccc(F)cc1,i,i,12µM,21µM,?
O=C(/C=C/c1ccc(F)cc1)c1cc(Br)ccc1O,i,-57,i,i,i
CCOC(=O)C1CCN(C(=O)Cn2ncc3c4ccccc4n(Cc4ccc(F)cc4)c3c2=O)CC1,nt,nt,1.8µM,3.3µM,nt
Cc1ccc(S(=O)(=O)N2CCCC2)cc1C(=O)NCC(C)(C)N1CCOCC1,i,i,?,i,i
COc1ccc(C(=O)NC(C(=O)NCC(=O)Nc2c(C)cccc2C)C(C)C)cc1 (stereo not drawn),i,i,i,i,i
NNC(=O)c1cc(O)c(O)c(O)c1,?,i,?,15µM,i
Cc1cc(C(F)(F)F)nn2cnnc12,i,i,i,i,i
CSc1ccccc1NC(=O)CN(C)Cc1ccc(Br)cc1,i,?,?,i,i
O=C1CC[C@@H](CN(Cc2ccccn2)Cc2nc(Cc3ccccc3)no2)N1,i,i,i,i,i
COCCCn1c(=O)c2ccccc2n(CC(=O)Nc2ccc3c(c2)OCCO3)c1=O,i,i,i,i,i
COC(=O)[C@]1(CC(C)C)N[C@H](c2ccc(-c3ccc(F)cc3)cc2)[C@@H]2C(=O)N(C)C(=O)[C@@H]21,i,i,?,18µM,i
COc1cccc(NC(=O)COC(=O)c2c(C)nn(-c3ccccc3)c2C)c1,i,-56.3,i,?,i
O=[N+]([O-])c1ccc(C=NN2CCCCCC2)cc1,i,?,18µM,?,i
